Laboratory results taken from PubChem BioAssay (EPA / NIEHS).
The source made the active and inactive calls. The calls were made as follows: active = hit-call score of the fitted dose curve at least 0.9, where 1 is the maximum; inactive = score below 0.9.

Experiment: BSK_3C_Vis: BioMAP Diversity Plus: 3C Assay for Morphology Visualization (AID 2283025);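 also: fitted both ways so gain or loss versus DMSO counts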
Settings: primary human endothelial cells (HUVEC)
Description: BSK_3C is a cell-based, multiplexed-readout assay that uses umbilical vein endothelium, a human vascular primary cell, with measurements taken at 24 hours after chemical dosing in a 96-well plate.BSK_3C_Vis is an assay component measured in the BSK_3C assay. It measures NA related to cell morphology using light microscopy technology.Data from the assay component BSK_3C_Vis was analyzed into 1 assay endpoint. This assay endpoint, BSK_3C_Vis, was analyzed with bidirectional fitting relative to DMSO as the negative control and baseline of activity. Using a type of morphology reporter, gain or loss-of-signal activity can be used to understand changes in the background control. Furthermore, this assay endpoint can be referred to as a secondary readout, because this assay has produced multiple assay endpoints where this one serves a background control function. To generalize the intended target to other relatable targets, this assay endpoint is annotated to the cell morphology intended target family, where the subfamily is cell conformation.
The levels of cell surface (or secreted, indicated by the prefix "s") biomarker endpoints were measured by ELISA. Overt cytotoxicity to cells in confluent adherent cultures (all systems other than the BT system) was assessed by measuring total protein levels using sulforhodamine B (SRB) staining in parallel cultures at the time of biomarker measurements, indicated as SRB endpoints. For proliferation assays for adherent cell types, individual cell types are cultured at sub-confluence and relative cell numbers quantified by SRB staining at time points optimized for each system (48 h: 3C and CASM3C systems; 72 h: BT and HDF3CGF systems; 96 h: SAg system). SRB was performed by staining cells with 0.1% SRB after fixation with 10% TCA and reading wells at 560 nm.Viability and proliferation of PBMC (T cells) was quantified by Alamar Blue reduction for the SAg and BT systems. For PBMC viability (referred to as PBMC Cytotoxicity within the assay endpoint names), cells were plated (75,000/well in a 96-well plate) and then chemical samples added for 1 h before addition of activators, SEB and TSST-1 (20 ng/mL final concentration each). Cells were incubated for 90 h. Then, Alamar Blue (20 uL/well) (Invitrogen, Cat DAL1100) was added for 6 h, and the plates were read with a fluorescence microplate reader at 546/580 nm (excitation/emission). For PBMC proliferation, cells were plated and activated as above but incubated for only 16 h prior to addition of Alamar Blue. Plates were read after 6 h.

Q: With Cc1cc(O)c(C(C)(C)C)cc1C(C)(C)C as the compound, how does the AC50 read?
A: 12.5 µM (active)

Q: Which outcome does the source give for C[C@]12CC[C@H]3C(=CCc4cc(O)ccc43)[C@@H]1CCC2=O here?
A: inactive

Q: With CCOC(C=C(C)CCC=C(C)C)OCC as the compound, how does the AC50 read?
A: 37.1 µM (active)

Q: Which outcome does the source give for O=C(c1ccccc1)c1ccc(O)cc1O here?
A: inactive

Q: For CCN(CC)c1ccc2c(c1)Oc1cc(N(CC)CC)ccc1C21OC(=O)c2ccccc21, which AC50 is on record?
A: 19.9 µM (active)

Q: Which AC50 does the source give for O=C1C=CC(=O)N1c1ccc(Cc2ccc(N3C(=O)C=CC3=O)cc2)cc1 here?
A: 5.63 µM (active)

Q: For CC(C)(C)c1cc(CCC(=O)NCCCCCCNC(=O)CCc2cc(C(C)(C)C)c(O)c(C(C)(C)C)c2)cc(C(C)(C)C)c1O, which AC50 is on record?
A: 3.25 µM (active)

Q: Which outcome does the source give for CC1=CC2C3C=CC(C3)C2C1C (stereo unspecified) here?
A: inactive

Q: Which outcome does the source give for O=C=Nc1cccc2c(N=C=O)cccc12 here?
A: inactive

Q: Which AC50 does the source give for Cc1cc(C)c(O)c(C(C)(C)C)c1 here?
A: 14.9 µM (active)

Q: Which outcome does the source give for Cc1cnccn1 here?
A: inactive

Q: Which AC50 does the source give for CC(C)CCCC(C)CCO (stereo unspecified) here?
A: 39.6 µM (active)

Q: With Cc1ccc(S(=O)(=O)C(I)I)cc1 as the compound, how does the AC50 read?
A: 1.85 µM (active)

Q: With O=C=NCc1cccc(CN=C=O)c1 as the compound, how does the outcome read?
A: inactive

Q: Which outcome does the source give for CCN(CC)c1ccc(C=O)c(O)c1 here?
A: inactive

Q: With O=C1c2c(O)ccc(Nc3ccc(CCO)cc3)c2C(=O)c2c([N+](=O)[O-])ccc(O)c21 as the compound, how does the AC50 read?
A: 15.4 µM (active)

Q: Which outcome does the source give for Brc1nc2ccccc2s1 here?
A: inactive

Q: With CCN(CC)c1ccc(N=Nc2ccccc2)cc1 as the compound, how does the AC50 read?
A: 8.8 µM (active)

Q: Which outcome does the source give for Nc1cc([N+](=O)[O-])cc(Cl)c1O here?
A: inactive

Q: For Cc1ccc(O)c(-n2nc3ccccc3n2)c1, which outcome is on record?
A: inactive

Q: With CCN(CC)c1ccc(C=O)cc1 as the compound, how does the outcome read?
A: inactive
